test system: LXRb homodimer (NR concentration 270 nM); assay: PBM binding z-score (relative to random genomic background probes); higher = stronger binding; sequences stand for … in GC…GCGATTGACAGCGTAGAATGAAGG
Procedure, shortened: (§1)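 Scanned fluorescence from custom Agilent 4×180K protein-binding microarrays was regression-normalized. Binding z-scores use random background probes as reference. Ligand-free nuclear receptor dimers were incubated on the arrays for 1 h and detected with antibodies against each partner (one per run).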

Point of comparison: CGTCCAAGGTCAATGCTAGGTCCGTGAAAGCATT, PBM binding z-score 0.496. Against it:
- CAAACTAGGTTAAGAGGTCAAAGTCCGCTTCCCG — higher, 1.58
- CGTCCAAGGTCAGCAGGTCCGTGAAAGCGACGTG — lower, -0.0479
- CGTCATAGTTCAACTAAGGTAACGTAAAGCACGC — higher, 0.806
- ACCTCTAGGTAAAAGTTCAGTGAATCCCGAGGAT — lower, -0.0602
- GCATATAGGTAATACAAGGTGAAAGCCCGATTGT — lower, -0.242
- CGAACTAGGTCATTGACAGTACAGTGAATAGTAA — lower, 0.232
- AGTCAAAGTTCATTAGGTAACGTAAGATTCAGCT — higher, 1.67
- TCTTGTAGATCAACCGGAGGTTAAGAAAGATCGA — lower, -0.00394
- CGAACTAGGTCAGAACAGGCCAGTGAAGGATGAT — lower, -0.675
- ATCTCTAGGTAAGACTCAGTTCAGTTAAGAACGC — higher, 1.02
- AGAATGAGCTTACCAAAGATCAGGGAAACGCTTG — lower, -0.394
- GATACAGGATCAAGGCCAGAGTACGCGTATTGAT — lower, -0.452
- CGAACTAGGTCAGAACAGGACTGTGAAGGATGAT — lower, -0.415
- GCTGCTAGGGCAACTGATGGTCAGCTAAAGCTCG — lower, -0.673
- CTCGAAAGGTCGTGCTCGGGTGAGTATACCAAAC — lower, -0.0126
- GCTTGTAGATCAAGGTTAAGACAGACTAAGCTAA — lower, -0.279
- TCTATTAGCTGATTAGGGCAACCGAAACAGCGGA — lower, -0.075
- ACTTACGGGTCAAAGAGGTTATAGCACGCGTATA — higher, 0.72
- TCTAGTTGGTCAAAGGACACACACTCGAAATGCG — lower, 0.181
- GCTGCTAGCTCAGGTTGGTCAGCTAACGGGTACG — lower, -1.25
- GCTGCTAGGTCAACTGATGGGCAGCTAAAGCTCG — lower, -0.413
- CGGACTGGGGCATAAGGTTACCATAAGCCAGCCC — lower, -0.487
- CCTACTGGGCCAAAGGTCATTGCTTCCAATGCTC — higher, 0.985
- TCTATCAGTTGATTAGGGCAACCGAAACAGCGGA — lower, 0.266
- TCGAGTAGGTGAGGGGCATTCAGAATGGCGTCGA — higher, 0.881
- CCGAATGGGGCATAAGGTTACCATAAGCCAGCCC — lower, -0.843
- CCGACTGGGGCAGAAAGGTTATCATACCATCCGG — lower, -0.748
- AGAATGAGGTTACCAAAGAGCAGGGAAACGCTTG — lower, -0.39
- TCTTGTAGAGCAGCAGGTTAAGAAAGCTGGCCAA — lower, -1.45
- CAAACTAGATCACAGAGGTCAAAGTCCGTGCGTA — higher, 2.14
- CCTACAGGGCCATTCAGAGGTCATTGATCATATG — lower, 0.447
- CGAACTAGCTCATTGACAGGACAGTGAATAGTAA — lower, -0.335
- GGAACGAGGGCATTCGGGTTGATAGCATGGCGAT — lower, -0.152
- CTCGAAAGGTCCTGCTCAGGTGAGTATACCAAAC — lower, -0.603
- AGAATGAGGATATACGTAGATCAGGGAAGAAAGT — lower, -0.429
- ATCGAAAGGTCTAGGTGAGTATAGAGAAAGGGAA — lower, 0.443
- TTACCAAGGTGAGCTGAGGTCGTTGATCCAACTC — lower, -0.932
- GATACAGAGTCAAGGCCAGAGTACGCGTATTGAT — lower, -0.712
- CGTCCAAGGTCAGAGAGATCAGTGAATGCCGAGT — lower, 0.0679

test system: PPARa:RXRa (NR concentration 270 nM, RXRa partner concentration 90 nM); assay: as above
Procedure, shortened: as §1

Point of comparison: TCTAGTTGGTCAAAGGACACACACTCGAAATGCG, PBM binding z-score 2.19. Against it:
- CAAACTAGGTTAAGAGGTCAAAGTCCGCTTCCCG — higher, 5.87
- CGTCCAAGGTCAGCAGGTCCGTGAAAGCGACGTG — higher, 4.13
- CGTCATAGTTCAACTAAGGTAACGTAAAGCACGC — higher, 3.13
- ACCTCTAGGTAAAAGTTCAGTGAATCCCGAGGAT — higher, 3.58
- GCATATAGGTAATACAAGGTGAAAGCCCGATTGT — lower, 1.56
- CGAACTAGGTCATTGACAGTACAGTGAATAGTAA — higher, 4.98
- AGTCAAAGTTCATTAGGTAACGTAAGATTCAGCT — higher, 4.63
- TCTTGTAGATCAACCGGAGGTTAAGAAAGATCGA — lower, 1.26
- CGAACTAGGTCAGAACAGGCCAGTGAAGGATGAT — higher, 3.02
- ATCTCTAGGTAAGACTCAGTTCAGTTAAGAACGC — lower, 0.229
- AGAATGAGCTTACCAAAGATCAGGGAAACGCTTG — lower, -0.401
- GATACAGGATCAAGGCCAGAGTACGCGTATTGAT — lower, -0.133
- CGAACTAGGTCAGAACAGGACTGTGAAGGATGAT — higher, 2.98
- GCTGCTAGGGCAACTGATGGTCAGCTAAAGCTCG — lower, -0.536
- CTCGAAAGGTCGTGCTCGGGTGAGTATACCAAAC — higher, 4.83
- GCTTGTAGATCAAGGTTAAGACAGACTAAGCTAA — lower, 1.61
- TCTATTAGCTGATTAGGGCAACCGAAACAGCGGA — lower, 0.627
- ACTTACGGGTCAAAGAGGTTATAGCACGCGTATA — higher, 5.71
- GCTGCTAGCTCAGGTTGGTCAGCTAACGGGTACG — lower, -1.08
- GCTGCTAGGTCAACTGATGGGCAGCTAAAGCTCG — higher, 3.25
- CGGACTGGGGCATAAGGTTACCATAAGCCAGCCC — higher, 2.78
- CCTACTGGGCCAAAGGTCATTGCTTCCAATGCTC — higher, 6.51
- TCTATCAGTTGATTAGGGCAACCGAAACAGCGGA — lower, 0.978
- TCGAGTAGGTGAGGGGCATTCAGAATGGCGTCGA — lower, 1.47
- CCGAATGGGGCATAAGGTTACCATAAGCCAGCCC — lower, 2.15
- CGTCCAAGGTCAATGCTAGGTCCGTGAAAGCATT — higher, 4.84
- CCGACTGGGGCAGAAAGGTTATCATACCATCCGG — lower, 2.05
- AGAATGAGGTTACCAAAGAGCAGGGAAACGCTTG — higher, 3.05
- TCTTGTAGAGCAGCAGGTTAAGAAAGCTGGCCAA — lower, 0.529
- CAAACTAGATCACAGAGGTCAAAGTCCGTGCGTA — higher, 5.26
- CCTACAGGGCCATTCAGAGGTCATTGATCATATG — higher, 3.5
- CGAACTAGCTCATTGACAGGACAGTGAATAGTAA — lower, -0.257
- GGAACGAGGGCATTCGGGTTGATAGCATGGCGAT — lower, 1.74
- CTCGAAAGGTCCTGCTCAGGTGAGTATACCAAAC — lower, 0.515
- AGAATGAGGATATACGTAGATCAGGGAAGAAAGT — lower, -0.509
- ATCGAAAGGTCTAGGTGAGTATAGAGAAAGGGAA — lower, 0.539
- TTACCAAGGTGAGCTGAGGTCGTTGATCCAACTC — lower, 1.75
- GATACAGAGTCAAGGCCAGAGTACGCGTATTGAT — lower, -0.293
- CGTCCAAGGTCAGAGAGATCAGTGAATGCCGAGT — higher, 3.73

— the supplement of paper PMC6555819
